Common to all, as to settings: mRNA level, 48 h; actives raise or lower the signal
Read-out in one assay: CYP2C8 (gene 1558)
The assay can be described thus: LTEA_HepaRG_CYP2C8: Life Technologies and Expression Analysis (LTEA) Assay for CYP2C8 using HepaRG (AID 2283483). An outline of the steps: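 HepaRG (human liver line), 48 h chemical exposure, 8-pt half-log series from 100 uM, 0.5% DMSO vehicle. Readout: CYP2C8 transcript by qRT-PCR, housekeeping-normalized. Bidirectional fit vs DMSO baseline.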

Read-out in a further assay: CYP2E1 (gene 1571)
Briefly: LTEA_HepaRG_CYP2E1: Life Technologies and Expression Analysis (LTEA) Assay for CYP2E1 using HepaRG (AID 2283485). The gist of the method:
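Readout is qRT-PCR of CYP2E1 mRNA, normalized to three housekeeping genes and fitted bidirectionally against 0.5% DMSO. HepaRG cells were dosed 48 h at eight concentrations, highest 100 uM with half-log dilutions.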

Read-out in another assay: CYP4A11 (gene 1579)
Briefly: LTEA_HepaRG_CYP4A11: Life Technologies and Expression Analysis (LTEA) Assay for CYP4A11 using HepaRG (AID 2283486). The gist of the method:
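HepaRG, 48 h chem exposure, 8 conc (100 uM top, half-log), 0.5% DMSO vehicle; qRT-PCR readout, housekeeping-gene normalized; bidirectional curve fit vs DMSO baseline.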

Read-out in assay [1]: Cytochrome P450 3A4 (Homo sapiens) (UniProt P08684)
The assay can be described thus: LTEA_HepaRG_CYP3A4: Life Technologies and Expression Analysis (LTEA) Assay for CYP3A4 using HepaRG (AID 2283487). An outline of the steps: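 Differentiated HepaRG cells, plated 48 h, then dosed 48 h in serum-free induction medium with 0.5% DMSO, 8 half-log concentrations up to 100 uM, duplicate. CYP3A4 mRNA by qRT-PCR, normalized to ACTB/GAPDH/POLR2A; bidirectional fit versus DMSO.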

Read-out in assay [2]: DNA damage-inducible transcript 3 (DDIT3), DDIT3 (gene 1649)
The assay can be described thus: LTEA_HepaRG_DDIT3: Life Technologies and Expression Analysis (LTEA) Assay for DNA damage-inducible transcript 3 (DDIT3) using HepaRG (AID 2283488). The gist of the method: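 Cells are human HepaRG liver cells treated for 48 h with eight half-log concentrations up to 100 uM in 0.5% DMSO. Transcript levels come from qRT-PCR normalized to three housekeeping genes, with activity fitted in both directions relative to vehicle.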

Read-out in assay [3]: Pro-epidermal growth factor (Homo sapiens) (UniProt P01133)
Briefly: LTEA_HepaRG_EGF: Life Technologies and Expression Analysis (LTEA) Assay for Epidermal growth factor (EGF) using HepaRG (AID 2283489). The gist of the method:
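HepaRG, 48 h dosing, 100 uM top, half-log x8, 0.5% DMSO. Readout: TaqMan qRT-PCR (Fluidigm array), housekeeping-normalized. Gain or loss of signal fit vs DMSO.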

Read-out in assay [4]: Early growth response protein 1 (EGR1) transcription factor, EGR1 (gene 1958)
The assay can be described thus: LTEA_HepaRG_EGR1: Life Technologies and Expression Analysis (LTEA) Assay for Early growth response protein 1 (EGR1) transcription factor using HepaRG (AID 2283490). The gist of the method: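 HepaRG, 48 h exposure, 8-pt half-log series from 100 uM, 0.5% DMSO vehicle; EGR1 transcript by TaqMan qRT-PCR (Fluidigm array), housekeeping-normalized; bidirectional fit relative to DMSO baseline.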

Read-out in assay [5]: Ezrin (EZR), EZR (gene 7430)
Briefly: LTEA_HepaRG_EZR: Life Technologies and Expression Analysis (LTEA) Assay for Ezrin (EZR) using HepaRG (AID 2283491). The gist of the method:
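EZR transcript levels came from Fluidigm qRT-PCR and were normalized to three housekeeping genes after 48 h chemical exposure of HepaRG cells. Dosing used an 8-point half-log series with a 100 uM top concentration in 0.5% DMSO, tested in duplicate; both directions were fitted versus vehicle.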

Read-out in assay [6]: Cytochrome P450 3A7 (Homo sapiens) (UniProt P24462)
The assay can be described thus: LTEA_HepaRG_CYP3A7: Life Technologies and Expression Analysis (LTEA) Assay for CYP3A7 using HepaRG (AID 2283492). The gist of the method:
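Human HepaRG liver cells, 48 h post-plating, switched to serum-free induction medium and exposed in duplicate for 48 h. Dosing: 100 uM top, half-log dilutions, 8 points, 0.5% DMSO vehicle. Read-out: CYP3A7 mRNA, gain or loss fitted against DMSO baseline.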

Read-out in the next assay: CYP3A5 (gene 1577)
Briefly: LTEA_HepaRG_CYP3A5: Life Technologies and Expression Analysis (LTEA) Assay for CYP3A5 using HepaRG (AID 2283493). The gist of the method: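 Human HepaRG hepatic cells receive 48 h chemical treatment at eight concentrations (half-log steps from 100 uM) in 0.5% DMSO. Expression of CYP3A5 is quantified by Fluidigm qRT-PCR and normalized to three reference genes.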

Read-out in assay [7]: Fatty Acid-Binding Protein 1 (FABP1), FABP1 (gene 2168)
Briefly: LTEA_HepaRG_FABP1: Life Technologies and Expression Analysis (LTEA) Assay for Fatty Acid-Binding Protein 1 (FABP1) using HepaRG (AID 2283494). The gist of the method: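 qRT-PCR readout of FABP1 transcript (normalized to three housekeeping genes) after 48 h chemical exposure of HepaRG cells; eight concentrations, half-log steps, max 100 uM, 0.5% DMSO vehicle; gain or loss fitted relative to DMSO baseline.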

Read-out in assay [8]: Cytochrome P450 4A22 (Homo sapiens) (UniProt Q5TCH4)
Briefly: LTEA_HepaRG_CYP4A22: Life Technologies and Expression Analysis (LTEA) Assay for Cytochrome P450 4A22 (CYP4A22) using HepaRG (AID 2283495). The gist of the method: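 Readout is CYP4A22 transcript induction or loss, quantified by qRT-PCR and normalized to ACTB, GAPDH and POLR2A. Human HepaRG cells receive test chemicals for 48 h at eight half-log concentrations from 100 uM in 0.5% DMSO.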

Read-out in assay [9]: Cytochrome P450 7A1 (Homo sapiens) (UniProt P22680)
The assay can be described thus: LTEA_HepaRG_CYP7A1: Life Technologies and Expression Analysis (LTEA) Assay for Cytochrome P450 7A1 (CYP7A1) using HepaRG (AID 2283496). An outline of the steps:
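HepaRG, 48 h exposure, 8-pt half-log series from 100 uM, 0.5% DMSO vehicle, duplicates. Readout: TaqMan qRT-PCR mRNA vs three housekeeping genes; bidirectional curve fit against DMSO baseline.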

Read-out in assay [10]: Glutathione S-Transferase (GSTA2), GSTA2 (gene 2939)
Briefly: LTEA_HepaRG_GSTA2: Life Technologies and Expression Analysis (LTEA) Assay for Glutathione S-Transferase (GSTA2) using HepaRG (AID 2283497). An outline of the steps: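 qRT-PCR readout of GSTA2 transcript, normalized to three housekeeping genes, fitted bidirectionally against 0.5% DMSO baseline. Differentiated HepaRG cells received compound for 48 h at 8 concentrations (top 100 uM, half-log steps).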

Read-out in assay [11]: Glutamate-cysteine ligase catalytic (GCLC), GCLC (gene 2729)
The assay can be described thus: LTEA_HepaRG_GCLC: Life Technologies and Expression Analysis (LTEA) Assay for Glutamate-cysteine ligase catalytic (GCLC) using HepaRG (AID 2283498). An outline of the steps: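 HepaRG, 48 h exposure, 8-pt half-log series from 100 uM, 0.5% DMSO vehicle; TaqMan qRT-PCR for GCLC mRNA, housekeeping-normalized; bidirectional curve fit vs DMSO baseline.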

Read-out in assay [12]: growth arrest and DNA damage 45 (GADD45G), GADD45G (gene 10912)
The assay can be described thus: LTEA_HepaRG_GADD45G: Life Technologies and Expression Analysis (LTEA) Assay for growth arrest and DNA damage 45 (GADD45G) using HepaRG (AID 2283499). An outline of the steps:
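Gain or loss of GADD45G mRNA, quantified by TaqMan qRT-PCR against three housekeeping genes, is fitted in both directions relative to 0.5% DMSO. Human HepaRG cultures receive test chemical for 48 h at up to 100 uM.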

Read-out in assay [13]: Glutamate-cysteine ligase regulatory (GCLM), GCLM (gene 2730)
The assay can be described thus: LTEA_HepaRG_GCLM: Life Technologies and Expression Analysis (LTEA) Assay for Glutamate-cysteine ligase regulatory (GCLM) using HepaRG (AID 2283500). An outline of the steps:
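Endpoint is GCLM transcript level by qRT-PCR, normalized to three housekeeping genes, after 48 h chemical exposure of human HepaRG cells (0.5% DMSO vehicle, top 100 uM, half-log dilutions). Fitting was bidirectional relative to DMSO.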

Read-out in assay [14]: Glutathione S-transferase M3 (GSTM3), GSTM3 (gene 2947)
The assay can be described thus: LTEA_HepaRG_GSTM3: Life Technologies and Expression Analysis (LTEA) Assay for Glutathione S-transferase M3 (GSTM3) using HepaRG (AID 2283501). An outline of the steps: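 HepaRG, plated 48 h, then serum-free induction medium; test chemical 48 h, duplicate; 100 uM top, half-log x8, 0.5% DMSO. Read-out: GSTM3 mRNA (TaqMan qRT-PCR, Fluidigm array). Bidirectional fit vs DMSO.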

The source made the active and inactive calls. Rule for the calls: active = hit-call score of the fitted dose curve at least 0.9, where 1 is the maximum; inactive = score below 0.9.

For orientation: AC50 means the midpoint of the concentration-response curve, whichever way the signal moves.

Sequence of Cytochrome P450 3A4 (Homo sapiens) (P08684 whole entry, looked up): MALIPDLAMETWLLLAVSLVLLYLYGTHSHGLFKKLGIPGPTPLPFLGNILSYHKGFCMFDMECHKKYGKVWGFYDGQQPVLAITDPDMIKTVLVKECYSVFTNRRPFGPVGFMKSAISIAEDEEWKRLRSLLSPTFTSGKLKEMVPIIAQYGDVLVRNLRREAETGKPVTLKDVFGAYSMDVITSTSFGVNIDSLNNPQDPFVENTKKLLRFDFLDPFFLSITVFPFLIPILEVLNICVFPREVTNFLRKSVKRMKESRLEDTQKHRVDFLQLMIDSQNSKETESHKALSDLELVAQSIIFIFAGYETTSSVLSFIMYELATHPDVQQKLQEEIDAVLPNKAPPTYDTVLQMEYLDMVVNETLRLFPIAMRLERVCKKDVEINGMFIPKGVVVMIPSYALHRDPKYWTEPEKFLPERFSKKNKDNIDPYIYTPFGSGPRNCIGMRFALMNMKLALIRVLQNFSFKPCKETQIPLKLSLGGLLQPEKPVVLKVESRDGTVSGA
Sequence of Cytochrome P450 3A7 (Homo sapiens) (P24462 whole entry, looked up): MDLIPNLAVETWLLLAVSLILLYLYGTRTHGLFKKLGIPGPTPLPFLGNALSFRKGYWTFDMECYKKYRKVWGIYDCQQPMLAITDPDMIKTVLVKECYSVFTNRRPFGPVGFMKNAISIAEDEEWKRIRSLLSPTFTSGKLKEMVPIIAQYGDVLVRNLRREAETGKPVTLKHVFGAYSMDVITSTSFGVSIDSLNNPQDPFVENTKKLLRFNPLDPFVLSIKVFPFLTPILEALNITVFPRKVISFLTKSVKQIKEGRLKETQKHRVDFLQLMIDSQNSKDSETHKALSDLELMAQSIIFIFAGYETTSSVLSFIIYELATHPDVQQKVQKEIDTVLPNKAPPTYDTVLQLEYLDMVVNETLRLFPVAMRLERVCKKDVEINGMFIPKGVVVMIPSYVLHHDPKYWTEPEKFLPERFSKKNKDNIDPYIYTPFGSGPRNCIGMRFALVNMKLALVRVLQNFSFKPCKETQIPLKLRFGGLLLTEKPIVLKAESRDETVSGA

On to `CSc1nc(NC(C)C)nc(NC(C)C)n1`, for which the compound was classed as inactive (with CYP2C8 (gene 1558); in [2]; in [3]; in assay [4]; in [5]; with CYP3A5 (gene 1577)). For the same compound, the outcome in assay [11], in assay [13] and in [14] was inactive. In addition, the AC50 in the assay with CYP2E1 (gene 1571) was 39.1 µM (active); with CYP4A11 (gene 1579) it was 31 µM (active); in [1] it was 1.46 µM (active); in assay [6] it was 1.17 µM (active); in [7], 44.1 µM (active); in assay [8], 24.3 µM (active). Further, the AC50 in assay [9] was 50 µM (active); in assay [10], 81.6 µM (active); in assay [12], 64.7 µM (active).

Turning to `CCCOc1nn(C(=O)NS(=O)(=O)c2ccccc2C(=O)OC)c(=O)n1C`, the outcome (with CYP2C8 (gene 1558); with CYP2E1 (gene 1571); in the assay with CYP4A11 (gene 1579); in assay [1]; in assay [2]; in [3]) was inactive. Further, the outcome (in assay [4]; in [6]; in the assay with CYP3A5 (gene 1577); in assay [7]; in assay [8]; in assay [9]) was inactive. Also, the compound was classed as inactive in assay [11], in [12], in [13] and in assay [14].

As to `CC1(C(=O)Nc2ccc(O)c(Cl)c2Cl)CCCCC1`, the call (with CYP2C8 (gene 1558); in the assay with CYP2E1 (gene 1571); with CYP4A11 (gene 1579); in [2]; in assay [3]; in assay [4]) was inactive. Besides, the compound was classed as inactive (in assay [6]; with CYP3A5 (gene 1577); in assay [7]; in assay [8]; in assay [9]; in assay [11]). Besides, the result in assay [12], in assay [13] and in assay [14] was inactive. In assay [1], the AC50 is 21.4 µM (active).

The values are drawn from PubChem BioAssay (EPA / NIEHS).
